Measured values as given in PubChem BioAssay.
Calls of active or inactive are those of the source. Unless noted, the rule behind the calls is not given here.

How the values were obtained:
[1] = HepG2 liver cancer cell viability effects, profiling panel, resazurin fluorescence, 24 h, PK04 Diversity Set (AID 1172); conditions: higher = more signal
[2] = basal S. cerevisiae growth modulation, no modifier, primary screen, OD600, strain BY4716, 24 h, basal condition (AID 1173); conditions: OD600, 24 h, higher = more signal, called active from +8 up or from −8 down
[3] = MM1S myeloma cell viability, profiling panel, resazurin fluorescence, basal, 24 h, PK04 Diversity Set (AID 1174); conditions: higher = more signal, called active from +8 up or from −8 down;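 note: MM1S multiple myeloma cell line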
[4] = target: Dihydroorotate dehydrogenase (quinone), mitochondrial (Plasmodium falciparum (isolate 3D7)) (UniProt Q08210); assay: PfDHODH enzyme inhibitors, primary screen, biochemical, C-terminal His tag, absorbance 600 nm (AID 1175); conditions: DCIP absorbance 600 nm, higher = more signal, called active from +8 up or from −8 down;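 note: recombinant parasite enzyme with a five histidine tag at its C terminus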
[5] = P. aeruginosa biofilm formation inhibitors, primary screen, strain PAO1, LB-PBS medium, absorbance 600 nm (AID 1176); conditions: P. aeruginosa PAO1 growth/biofilm, A600, 12 h; higher = more signal
[6] = S. cerevisiae RM11-1a growth modifiers, primary screen, strain RM11-1a, OD600, basal, 24 h (AID 1177); conditions: OD600, 24 h, higher = more signal, called active from +8 up or from −8 down;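 note: cultures grown under basal conditions with no added stressor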
[7] = E. coli acrAB mutant growth effects, primary screen, E. coli filamentation inducers, strain DRC39, OD650, 24 h (AID 1178); conditions: higher = more signal, called active from +8 up or from −8 down;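 note: growth measured as culture turbidity by optical density at 650 nm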
[8] = E. coli acrAB mutant growth effects, primary screen, E. coli filamentation inducers, strain DRC39, OD650, 48 h (AID 1179);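 note: screen aims at cell division blockers that make cells filament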; conditions: E. coli DRC39 delta-acrAB growth, higher = more signal, called active from +8 up or from −8 down
[9] = RPMI8226 myeloma cell viability, profiling panel, resazurin fluorescence, basal, 24 h, PK04 Diversity Set (AID 1180); conditions: higher = more signal;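 note: RPMI8826 multiple myeloma cell line at 5000 cells per well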
[10] = target: E3 ubiquitin-protein ligase XIAP (Homo sapiens) (UniProt P98170); assay: XIAP binders, primary screen, biophysical, small-molecule microarray, fluorescence 635 nm (AID 1181); conditions: small-molecule microarray binding, higher = more signal;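 note: score merges 667 nm emission and signal to noise over triplicate slides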
[11] = system: XIP peptide (Xip251-270) binding; assay: small-molecule binders of XIP peptide, primary screen, biochemical, small-molecule microarray, fluorescence 635/667 nm, 0.1 µg/mL protein (AID 1182); conditions: fluorescent protein binding, 635 nm, higher = more signal, called active from +8 up or from −8 down
XIP peptide (Xip251-270) = assay: small-molecule binders of XIP peptide, primary screen, biochemical, small-molecule microarray, fluorescence 635/667 nm, 0.5 µg/mL protein (AID 1183); conditions: small-molecule microarray binding, fluorescence 635 nm; higher = more signal
[12] = Plasmodium falciparum growth inhibition, primary screen, strain 3D7, DAPI fluorescence, 100 nL (AID 1184);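 note: parasites grown inside human red blood cells in medium with human serum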; conditions: P. falciparum 3D7 growth, 3 d, higher = more signal
[13] = target: Homeobox protein Hox-A13 (Mus musculus) (UniProt Q62424); assay: inhibitors of HoxA13-DNA binding, primary screen, biochemical, fluorescence polarization, labeled oligonucleotide (AID 1185); conditions: 15 min, higher = more signal, called active from +8 up or from −8 down
[14] = inhibitors of hydroxyurea-induced Chk1 phosphorylation, primary screen, imaging, HeLa, phospho-Chk1 antibody, percent positive cells (AID 1186); conditions: hydroxyurea-induced phospho-Chk1 immunofluorescence imaging, higher = more signal
[15] = inhibitors of hydroxyurea-induced Chk1 phosphorylation, primary screen, imaging, HeLa, phospho-Chk1 nuclear intensity (AID 1187); conditions: hydroxyurea-induced phospho-Chk1 immunofluorescence imaging, higher = more signal

Chain of Dihydroorotate dehydrogenase (quinone), mitochondrial (Plasmodium falciparum (isolate 3D7)) (Q08210 whole entry, looked up): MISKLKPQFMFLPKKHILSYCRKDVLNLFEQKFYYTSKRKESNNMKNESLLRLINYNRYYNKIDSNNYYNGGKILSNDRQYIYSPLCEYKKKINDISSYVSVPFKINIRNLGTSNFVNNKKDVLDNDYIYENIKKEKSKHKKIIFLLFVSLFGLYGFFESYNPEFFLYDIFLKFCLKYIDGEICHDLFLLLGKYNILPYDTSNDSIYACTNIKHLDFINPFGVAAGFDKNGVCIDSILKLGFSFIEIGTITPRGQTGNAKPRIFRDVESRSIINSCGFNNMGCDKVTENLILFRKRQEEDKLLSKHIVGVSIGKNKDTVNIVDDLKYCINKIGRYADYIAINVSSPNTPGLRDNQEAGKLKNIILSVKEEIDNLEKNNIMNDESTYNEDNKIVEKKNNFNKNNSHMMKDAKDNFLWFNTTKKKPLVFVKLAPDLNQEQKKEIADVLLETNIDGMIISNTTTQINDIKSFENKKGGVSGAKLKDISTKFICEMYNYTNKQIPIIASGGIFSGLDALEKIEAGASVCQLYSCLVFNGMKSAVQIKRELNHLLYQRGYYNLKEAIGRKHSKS
Chain of E3 ubiquitin-protein ligase XIAP (Homo sapiens) (P98170 whole entry, looked up): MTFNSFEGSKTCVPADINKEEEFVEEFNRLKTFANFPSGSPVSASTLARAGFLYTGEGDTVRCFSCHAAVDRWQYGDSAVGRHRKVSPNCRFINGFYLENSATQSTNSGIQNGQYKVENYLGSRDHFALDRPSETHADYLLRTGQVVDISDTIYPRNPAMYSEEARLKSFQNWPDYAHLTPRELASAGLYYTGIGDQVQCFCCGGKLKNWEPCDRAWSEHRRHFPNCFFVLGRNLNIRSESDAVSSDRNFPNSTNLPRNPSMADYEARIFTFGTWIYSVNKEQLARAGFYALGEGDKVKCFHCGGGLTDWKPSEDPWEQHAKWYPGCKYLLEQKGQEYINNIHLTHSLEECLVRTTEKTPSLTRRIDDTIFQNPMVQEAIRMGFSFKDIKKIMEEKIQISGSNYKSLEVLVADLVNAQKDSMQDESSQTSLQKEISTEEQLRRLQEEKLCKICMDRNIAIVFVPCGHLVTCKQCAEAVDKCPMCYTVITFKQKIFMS
Chain of Homeobox protein Hox-A13 (Mus musculus) (Q62424 whole entry, looked up): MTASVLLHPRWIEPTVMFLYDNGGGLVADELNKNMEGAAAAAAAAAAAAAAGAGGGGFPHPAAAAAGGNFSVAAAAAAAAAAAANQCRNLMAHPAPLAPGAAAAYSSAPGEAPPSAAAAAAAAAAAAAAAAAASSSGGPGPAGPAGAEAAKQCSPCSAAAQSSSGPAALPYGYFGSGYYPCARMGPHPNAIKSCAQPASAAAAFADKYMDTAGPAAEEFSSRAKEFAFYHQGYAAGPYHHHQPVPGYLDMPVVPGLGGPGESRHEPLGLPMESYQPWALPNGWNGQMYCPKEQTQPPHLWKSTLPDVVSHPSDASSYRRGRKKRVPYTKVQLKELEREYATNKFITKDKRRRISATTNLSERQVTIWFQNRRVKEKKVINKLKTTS

CCCCCN1CC=CC23O[C@@H]4C=CCCOC(=O)C4[C@H]2C(=O)N(CCCCCCO)[C@@H]3C1=O (some centres undefined)
z-score [1]: 0.678 | z-score [2]: 0.605 (inactive) | z-score [3]: 0.0267 (inactive) | composite z-score [4]: 0.401 (inactive) | z-score [5]: 0.55 (inactive) | z-score [6]: 0.543 (inactive) | z-score [7]: 0.649 (inactive) | z-score [8]: 0.567 (inactive) | z-score [9]: 0.424 | composite z-score [10]: 0.0702 | composite z-score [11]: 0.592 (inactive) | composite z-score (XIP peptide (Xip251-270)): -0.199 | z-score [12]: -0.103 | z-score [13]: -4.59 (inactive) | z-score [14]: -0.0991 (inactive) | z-score [15]: 0.155 (inactive)

CCOC(=O)C[C@H]1[C@H](OC(=O)c2ccccc2-c2ccccc2)[C@@H](NC(=O)c2ccc3ccccc3n2)c2cc(OCCCO)ccc2N1C(=O)Cc1ccc(OC)cc1
z-score [1]: -0.271 | z-score [2]: 0.64 (inactive) | z-score [3]: -0.343 (inactive) | composite z-score [4]: 0.315 (inactive) | z-score [5]: 0.413 (inactive) | z-score [6]: -0.384 (inactive) | z-score [7]: -0.42 (inactive) | z-score [8]: -0.281 (inactive) | z-score [9]: -0.0052 | composite z-score [10]: -0.408 | composite z-score [11]: -0.0195 (inactive) | composite z-score (XIP peptide (Xip251-270)): -0.203 | z-score [12]: -1.64 | z-score [13]: -2.31 (inactive) | z-score [14]: 0.332 (inactive) | z-score [15]: -0.135 (inactive)

O=C1C2C=CC(C(O)C3CC=CCC3)N(Nc3ccccc3)C2C(=O)N1c1ccccc1 (centres undefined)
z-score [1]: -0.868 | z-score [2]: -1.22 (inactive) | z-score [3]: -1.57 (inactive) | composite z-score [4]: -0.558 (inactive) | z-score [5]: 1.18 (inactive) | z-score [6]: -0.197 (inactive) | z-score [7]: -0.572 (inactive) | z-score [8]: -0.658 (inactive) | z-score [9]: -1.12 | composite z-score [10]: 0.251 | composite z-score [11]: 0.767 (inactive) | composite z-score (XIP peptide (Xip251-270)): 0.748 | z-score [12]: -0.653 | z-score [13]: -3.25 (inactive) | z-score [14]: 0.639 (inactive) | z-score [15]: 0.201 (inactive)

CO[C@H]1O[C@H](CO)[C@@H](OC(=O)CCc2ccccc2)[C@@H]2OC(=O)[C@@H](Cc3ccccc3)C/C=C/C[C@H](Cc3ccccc3)C(=O)O[C@@H]12
z-score [1]: 0.195 | z-score [2]: -0.559 (inactive) | z-score [3]: -0.887 (inactive) | composite z-score [4]: -1.53 (inactive) | z-score [5]: -0.661 (inactive) | z-score [6]: 0.532 (inactive) | z-score [7]: 1.06 (inactive) | z-score [8]: 1.79 (inactive) | z-score [9]: 0.943 | composite z-score [10]: 0.913 | composite z-score [11]: -0.315 (inactive) | composite z-score (XIP peptide (Xip251-270)): 0.506 | z-score [12]: -0.655 | z-score [13]: -3.06 (inactive) | z-score [14]: -0.682 (inactive) | z-score [15]: -0.379 (inactive)
